Potency and affinity values are given separately.
test system: Klebsiella pneumoniae; conditions: Concentration 32 ug.mL-1; ASSAY_TEST Inhibition of Bacterial Growth; detection method Absorption (OD600); MEDIA CAMHB; plate type 384well; NBS; CORNING #3640; time 18 hr

| Compound | Inhibition |
| --- | --- |
| C=C1CN(C)c2c(C#N)c(-c3ccccc3)c(C#N)c(=O)n21 | -0.48% |
| N#CC1=C(N)Oc2c(ccc3ccccc23)C1c1ccc(Cl)c(Cl)c1 (stereo not given) | -23.32% |
| Cl.ClCCCN1CCCCC1 | 13.52% |
| CCOc1nc(N)c(C#N)cc1C#N.Cl | -1.63% |
| O=C1OC(c2ccccc2)=NC12CC2c1ccc([N+](=O)[O-])cc1 (stereo not given) | 15.67% |
| Cc1nc(Nc2ccccc2)c2cnn(-c3ccccc3)c2n1 | 17.53% |
| CNCc1cc2cc(OC)ccc2n1C.Cl | 8.64% |
| Cc1nc2c3cnn(-c4ccccc4)c3nc(C)n2n1 | 15.01% |
| NNC(=O)C1(NC(=O)c2ccccc2)CC1c1cccc(O)c1 (stereo not given) | 19.56% |
| C#CCN(C)c1nc(NCCC2CCN(Cc3ccccc3)CC2)c(C#N)cc1C#N.Cl | 3.63% |
| CCOc1nc(N)c(C#N)c(-c2ccccc2)c1C#N | 4.68% |
| Cc1nc(NCc2ccccc2)c2cnn(-c3ccccc3)c2n1 | 15.01% |
| CC(=O)/C=C/C1CCN(Cc2ccccc2)CC1 | 7.64% |
| CCOC(N)=CC#N | -6.69% |
| O=C(N/N=C/c1c[nH]c2ccccc12)c1ccco1 | 12.93% |
| N#C/C(=C\c1ccccc1)C(=O)c1ccccc1 | 5.05% |
| O=C(N/N=C/c1c[nH]c2ccccc12)C(c1ccccc1)c1ccccc1 | 10.97% |
| N#CC1=C(N)NC(=O)CC1c1ccccc1 (stereo not given) | 22.17% |
| N#Cc1c(N)nc(NCCC2CCN(Cc3ccccc3)CC2)c(C#N)c1-c1ccccc1 | 5.9% |
| COc1cccc(-c2c(C#N)c(=O)oc3c2ccc2ccccc23)c1 | 2.22% |

| Compound | Inhibition |
| --- | --- |
| O=C(COc1ccc2ccccc2c1)NNCc1c[nH]c2ccccc12 | 9.52% |
| Cc1cnc2ccc(Br)cn12 | -1.82% |
| COc1ccc(C2c3c(ccc4ccccc34)OC(=NBr)C2(Br)C#N)cc1 (stereo not given) | 26.17% |
| Cc1ccc(C2c3ccc4ccccc4c3Oc3nc4c(c(N)c32)CCCC4)cc1.Cl (stereo not given) | -14.84% |
| NC(=O)c1cc2cc(OCc3ccccc3)ccc2[nH]1 | 5.14% |
| CC(=O)Nc1n[nH]c2nc(N)c(C#N)c(-c3ccccc3)c12 | 17.23% |
| N#Cc1c(N)nc(O)c(C#N)c1-c1ccccc1 | -0.05% |
| Cn1ccnc1C1c2ccc3cccnc3c2Oc2nc3c(c(N)c21)CCC3 (stereo not given) | 5.38% |
| CC(C)(C)OC(=O)Nc1ncccc1Br | 19.74% |
| Cc1nc2c3c(C)nn(-c4ccccc4)c3ncn2n1 | 13.92% |
| COc1ccc(C2c3ccc4ccccc4c3Oc3nc4c(c(N)c32)CCCC4)c(OC)c1 (stereo not given) | 4.09% |
| COc1ccccc1C1C(C#N)=C(N)Oc2ccc3ccccc3c21 (stereo not given) | 9.04% |
| O=C(N/N=C/c1ccc([N+](=O)[O-])cc1)c1cc2ccccc2[nH]1 | 7.41% |
| Cl.Nc1c2c(nc3c1C(c1ccccc1)c1c(ccc4ccccc14)O3)CCCC2 (stereo not given) | 8.19% |
| COc1cc(Br)c(C=O)cc1OC | 3.95% |
| CN1C/C(=C\Cl)n2c1c(C#N)cc(C#N)c2=O | 5.49% |
| COc1nc(N)c(C#N)cc1C#N | 5.43% |
| C=CCNCc1cc2cc(OCCCC3CCN(Cc4ccccc4)CC3)ccc2[nH]1.O.O=C(O)C(=O)O.O=C(O)C(=O)O | -6.45% |
| COc1ccc(C2C(C#N)=C(N)Oc3[nH]nc(C)c32)cc1 (stereo not given) | -10.09% |
| Cc1ccc(C2c3ccc4ccccc4c3Oc3nc4c(c(N)c32)CCCC4)cc1 (stereo not given) | -8.56% |

test system: Candida albicans; conditions: 32 ug/mL

| Compound | Inhibition |
| --- | --- |
| C=C1CN(C)c2c(C#N)c(-c3ccccc3)c(C#N)c(=O)n21 | 3.72% |
| N#CC1=C(N)Oc2c(ccc3ccccc23)C1c1ccc(Cl)c(Cl)c1 (stereo not given) | 1.53% |
| Cl.ClCCCN1CCCCC1 | 1.17% |
| CCOc1nc(N)c(C#N)cc1C#N.Cl | 2.86% |
| O=C1OC(c2ccccc2)=NC12CC2c1ccc([N+](=O)[O-])cc1 (stereo not given) | 1.56% |
| Cc1nc(Nc2ccccc2)c2cnn(-c3ccccc3)c2n1 | 0.68% |
| CNCc1cc2cc(OC)ccc2n1C.Cl | -1.26% |
| Cc1nc2c3cnn(-c4ccccc4)c3nc(C)n2n1 | -1.82% |
| NNC(=O)C1(NC(=O)c2ccccc2)CC1c1cccc(O)c1 (stereo not given) | 0.45% |
| C#CCN(C)c1nc(NCCC2CCN(Cc3ccccc3)CC2)c(C#N)cc1C#N.Cl | -0.31% |
| CCOc1nc(N)c(C#N)c(-c2ccccc2)c1C#N | 1.61% |
| Cc1nc(NCc2ccccc2)c2cnn(-c3ccccc3)c2n1 | -0.57% |
| CC(=O)/C=C/C1CCN(Cc2ccccc2)CC1 | 0.43% |
| CCOC(N)=CC#N | 0.84% |
| O=C(N/N=C/c1c[nH]c2ccccc12)c1ccco1 | 1.93% |
| N#C/C(=C\c1ccccc1)C(=O)c1ccccc1 | 4.89% |
| O=C(N/N=C/c1c[nH]c2ccccc12)C(c1ccccc1)c1ccccc1 | 1.46% |
| N#CC1=C(N)NC(=O)CC1c1ccccc1 (stereo not given) | 1.7% |
| N#Cc1c(N)nc(NCCC2CCN(Cc3ccccc3)CC2)c(C#N)c1-c1ccccc1 | 4.31% |
| COc1cccc(-c2c(C#N)c(=O)oc3c2ccc2ccccc23)c1 | 24.3% |

| Compound | Inhibition |
| --- | --- |
| O=C(COc1ccc2ccccc2c1)NNCc1c[nH]c2ccccc12 | 3.01% |
| Cc1cnc2ccc(Br)cn12 | 1.23% |
| COc1ccc(C2c3c(ccc4ccccc34)OC(=NBr)C2(Br)C#N)cc1 (stereo not given) | 10.1% |
| Cc1ccc(C2c3ccc4ccccc4c3Oc3nc4c(c(N)c32)CCCC4)cc1.Cl (stereo not given) | 5.49% |
| NC(=O)c1cc2cc(OCc3ccccc3)ccc2[nH]1 | 6.4% |
| CC(=O)Nc1n[nH]c2nc(N)c(C#N)c(-c3ccccc3)c12 | 3.09% |
| N#Cc1c(N)nc(O)c(C#N)c1-c1ccccc1 | 5.45% |
| Cn1ccnc1C1c2ccc3cccnc3c2Oc2nc3c(c(N)c21)CCC3 (stereo not given) | 2.9% |
| CC(C)(C)OC(=O)Nc1ncccc1Br | 1.17% |
| Cc1nc2c3c(C)nn(-c4ccccc4)c3ncn2n1 | -0.04% |
| COc1ccc(C2c3ccc4ccccc4c3Oc3nc4c(c(N)c32)CCCC4)c(OC)c1 (stereo not given) | 0.01% |
| COc1ccccc1C1C(C#N)=C(N)Oc2ccc3ccccc3c21 (stereo not given) | 2.24% |
| O=C(N/N=C/c1ccc([N+](=O)[O-])cc1)c1cc2ccccc2[nH]1 | 0.87% |
| Cl.Nc1c2c(nc3c1C(c1ccccc1)c1c(ccc4ccccc14)O3)CCCC2 (stereo not given) | 1.33% |
| COc1cc(Br)c(C=O)cc1OC | 3.94% |
| CN1C/C(=C\Cl)n2c1c(C#N)cc(C#N)c2=O | 1.11% |
| COc1nc(N)c(C#N)cc1C#N | 3.36% |
| C=CCNCc1cc2cc(OCCCC3CCN(Cc4ccccc4)CC3)ccc2[nH]1.O.O=C(O)C(=O)O.O=C(O)C(=O)O | 0.53% |
| COc1ccc(C2C(C#N)=C(N)Oc3[nH]nc(C)c32)cc1 (stereo not given) | 1.54% |
| Cc1ccc(C2c3ccc4ccccc4c3Oc3nc4c(c(N)c32)CCCC4)cc1 (stereo not given) | 2.81% |
